The source of these data is PubChem BioAssay (NCI).

Experiment [1] is described as follows: NCI Yeast Anticancer Drug Screen. Data for the rad50 strain (AID 155).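 Note: 0% = growth of vehicle-only cultures of the same strain.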 The note with it: S. cerevisiae rad50 strain growth inhibition; at 50.0 µM; active compounds read high. In outline:
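Readout: growth inhibition relative to vehicle-treated cultures. Compound exposure was carried out in a genetically defined yeast strain deficient in DNA damage repair.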

A short description of experiment [2]: NCI Yeast Anticancer Drug Screen. Data for the mec2-1 strain (AID 157). The note with it: S. cerevisiae mec2-1 strain, at 50.0 µM, active compounds read high. In outline: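 mec2-1 yeast strain, carrying an alteration in DNA damage repair or cell cycle control, was exposed to compounds; growth inhibition was measured relative to vehicle-treated controls.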
Experiment [3] in a line: NCI Yeast Anticancer Drug Screen. Data for the sgs1 mgt1 strain (AID 161).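 Note: 0% = growth of cultures given vehicle only.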 The note with it: S. cerevisiae sgs1 mgt1 strain, at 50.0 µM, active compounds read high. In outline:
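Yeast cells carrying a defined DNA-repair defect were exposed to test compounds. Growth inhibition was measured relative to vehicle-treated controls.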

Experiment [4] is described as follows: NCI Yeast Anticancer Drug Screen. Data for the cln2 rad14 strain (AID 165).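 Note: 0% = growth equal to vehicle treated cultures.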 The note with it: S. cerevisiae cln2 rad14 strain, at 50.0 µM, active compounds read high. The method, boiled down:
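Yeast carrying cln2 and rad14 alterations (cell cycle control and DNA damage repair) were exposed to compounds. Growth inhibition was measured against vehicle-treated controls.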

A short description of experiment [5]: NCI Yeast Anticancer Drug Screen. Data for the bub3 strain (AID 167). The note with it: S. cerevisiae bub3 mutant strain, at 50.0 µM, active compounds read high. The method, boiled down:
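Readout: yeast growth inhibition, expressed relative to vehicle-only wells. The test organism is a mutant strain from a panel with lesions in DNA repair or checkpoint genes.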

Experiment [6] is described as follows: NCI Yeast Anticancer Drug Screen. Data for the mlh1 rad18 strain (AID 175). The note with it: S. cerevisiae mlh1 rad18 strain growth inhibition; at 50.0 µM; active compounds read high. In outline:
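Growth inhibition of the yeast strain was measured after compound exposure and expressed relative to vehicle-treated controls. The strain carries defined defects in DNA damage repair.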

About 79,000 compounds went through this panel and 15% of them were active in at least one assay; those are over-represented in the sample as a whole. Unmarked numbers belong to inactive results. Active and inactive are the calls of the source. Cut-off read from the data, not from the text of the source: active = growth inhibition above about 70%; inactive = the rest.

`COC(=O)c1cc([N+](=O)[O-])cc([N+](=O)[O-])c1`: the growth inhibition in experiment [1] was 9%; in experiment [2], 32.2%; in experiment [3], 16.5%; in experiment [4], -8.4%; in experiment [5], 18.4%; in experiment [6] it was 34.1%.
For the molecule `N#CS.[Co+3].[NH-]CC[NH-].[NH-]CC[NH-].[NH-]CC[SH2+]`, the growth inhibition in experiment [1] was 12.2%; in experiment [2] it was 43%; in experiment [3], 13.2%; in experiment [4], 3.2%; in experiment [5], 35.6%; in experiment [6], 9.65%.
As for `C=C1CCN2CC[C@@H](OC(=O)/C(C)=C\C)[C@@H]12`, the growth inhibition in experiment [1] was 1.65%; in experiment [2], 1.3%; in experiment [3] it was 7.1%; in experiment [4], -1.9%; in experiment [5], 12.9%; in experiment [6], -22.1%.
In the case of `[CH3][Sn]1([CH3])[O]CC(COc2cc(Cl)c(Cl)cc2Cl)[O]1` (stereo not given), the growth inhibition in experiment [1] was -22.4%; in experiment [2], 6.65%; in experiment [3] it was 2.95%; in experiment [4], 5.35%; in experiment [5], -10.1%; in experiment [6], 4.5%.
For the molecule `CC(C)=CC1CC(=[N+]=[N-])C(=O)C1(C)C` (stereo not given), the growth inhibition in experiment [1] was 33.5%; in experiment [2], 7.1%; in experiment [3], 17%; in experiment [4], 16.9%; in experiment [5], 4.05%; in experiment [6] it was 28.6%.
As for `CC(=O)Nc1ccc([As](=O)(O)O)cc1[N+](=O)[O-]`, the growth inhibition in experiment [1] was 0.85%; in experiment [2], -12.3%; in experiment [3] it was 0.1%; in experiment [4], -3.35%; in experiment [5] it was 23.2%; in experiment [6], 15.5%.
For `N.N.N.N.O=C([O-])CCl.O=C([O-])CCl.[Co+3].[O-][Cl+3]([O-])([O-])[O-]`, the growth inhibition in experiment [1] was -32.1%; in experiment [2], -0.45%; in experiment [3], -30.4%; in experiment [4], 26.7%; in experiment [5] it was -6.5%; in experiment [6] it was -17.5%.
In the case of `O=C1CC2(CCNCC2)C(=O)N1N1CCCCC1`, the growth inhibition in experiment [1] was -2.5%; in experiment [2], 12%; in experiment [3], 5.9%; in experiment [4], 7.15%; in experiment [5], 1.45%; in experiment [6], 5.4%.
With `OC[C@@H](O)[C@@H](O)CO`, the growth inhibition was 3.2% in experiment [1]; -0.25% in experiment [2]; -12.1% in experiment [3]; 15.2% in experiment [4]; -5.55% in experiment [5]; 10.1% in experiment [6].
For the molecule `CC(NC1=NCCO1)c1ccsc1` (stereo not given), the growth inhibition was 21.9% in experiment [1]; 12.6% in experiment [2]; 3.5% in experiment [3]; 14.8% in experiment [4]; 3.75% in experiment [5]; -24.1% in experiment [6].
On to `N.N.N.N.N.N#Cc1nn[n-]n1.[Cl-].[Co+3]`, for which the growth inhibition was 4.95% in experiment [1]; 9.25% in experiment [2]; 16.8% in experiment [3]; 24.4% in experiment [4]; 12.3% in experiment [5]; 12.9% in experiment [6].
For the molecule `CC(SC(C)C(=O)N/N=C/c1ccc(N(CCCl)CCCl)cc1)C(=O)N/N=C\c1ccc(N(CCCl)CCCl)cc1` (stereo not given), the growth inhibition in experiment [1] was -0.45%; in experiment [2], -0.55%; in experiment [3], -6.05%; in experiment [4], -10.7%; in experiment [5], 5.05%; in experiment [6] it was 26.1%.
For the molecule `CC(=O)Nc1ccc(-c2ccccc2)cc1`, the growth inhibition in experiment [1] was 39.7%; in experiment [2], 24.8%; in experiment [3], 46.6%; in experiment [4], 17.9%; in experiment [5] it was -0.5%; in experiment [6] it was 32.9%.
Take `Fc1ccc(N=C=S)cc1`: the growth inhibition in experiment [1] is -28.1%; in experiment [2], -20.2%; in experiment [3], -24.1%; in experiment [4] it was -9.8%; in experiment [5], -6.2%; in experiment [6], 2.2%.
On to `Cc1c2ccncc2c(C)c2c1[nH]c1ccccc12`, for which the growth inhibition was 91.2% (active) in experiment [1]; 89.5% (active) in experiment [2]; 90.5% (active) in experiment [3]; 84.9% (active) in experiment [4]; 89.6% (active) in experiment [5]; 90.7% (active) in experiment [6].
On to `COc1cc(C2c3cc4c(cc3OC(O)C2C)OCO4)cc(OC)c1O` (stereo not given), for which the growth inhibition in experiment [1] was -13.2%; in experiment [2], -49.9%; in experiment [3] it was -23.9%; in experiment [4], 8.25%; in experiment [5], -2.9%; in experiment [6] it was -5.75%.
`Nc1noc(N)n1`: the growth inhibition is -43% in experiment [1]; -22.1% in experiment [2]; -26.8% in experiment [3]; -23.1% in experiment [4]; -18.1% in experiment [5]; -28.4% in experiment [6].
Turning to `CCOC(=O)CC(=O)CCl.[Cu+2]`, the growth inhibition is -14.9% in experiment [1]; -8.9% in experiment [2]; -40.4% in experiment [3]; -31.6% in experiment [4]; -15.9% in experiment [5]; -3.2% in experiment [6].
For `C1CCC(NC2CCCC2)CC1`, the growth inhibition is 18% in experiment [1]; 47.1% in experiment [2]; 32.6% in experiment [3]; 59% in experiment [4]; 12.4% in experiment [5]; 13.1% in experiment [6].
For `CS(=O)(=O)NC(=NCCOS(C)(=O)=O)N[N+](=O)[O-]`, the growth inhibition was 9% in experiment [1]; -8.5% in experiment [2]; 19.4% in experiment [3]; -6.85% in experiment [4]; 1.9% in experiment [5]; 11.8% in experiment [6].
